For test [1], the target named is Protein kinase C gamma type (Homo sapiens) (UniProt P05129). To be noted: at 1 µM.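 Note: each value is an averaged percent inhibition of the enzyme.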
Test [2] concerns the target T1, Protein kinase C iota type (Homo sapiens) (UniProt P41743).
T1 sequence (whole entry): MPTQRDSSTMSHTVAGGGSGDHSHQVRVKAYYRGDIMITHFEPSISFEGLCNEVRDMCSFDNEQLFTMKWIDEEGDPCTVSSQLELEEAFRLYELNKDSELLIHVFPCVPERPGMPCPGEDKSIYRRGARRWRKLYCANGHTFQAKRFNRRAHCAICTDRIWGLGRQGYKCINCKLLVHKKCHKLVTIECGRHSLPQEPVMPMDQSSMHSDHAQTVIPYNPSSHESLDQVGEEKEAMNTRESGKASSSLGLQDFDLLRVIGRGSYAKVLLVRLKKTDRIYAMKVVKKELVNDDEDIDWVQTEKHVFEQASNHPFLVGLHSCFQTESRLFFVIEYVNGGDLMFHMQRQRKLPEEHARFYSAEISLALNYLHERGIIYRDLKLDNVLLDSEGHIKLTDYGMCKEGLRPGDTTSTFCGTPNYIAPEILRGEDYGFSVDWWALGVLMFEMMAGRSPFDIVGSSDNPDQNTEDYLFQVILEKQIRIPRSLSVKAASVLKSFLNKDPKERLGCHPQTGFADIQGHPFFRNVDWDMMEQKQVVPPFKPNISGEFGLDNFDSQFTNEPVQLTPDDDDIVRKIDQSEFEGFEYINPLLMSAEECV
To be noted: at 0.1 µM.

Test [3] deals with T1, Protein kinase C iota type (Homo sapiens). To be noted: at 1 µM.
In test [4] the target is Protein kinase C theta type (Homo sapiens) (UniProt Q04759). To be noted: at 0.1 µM.
Chain of Protein kinase C theta type (Homo sapiens) (Q04759 whole entry, looked up): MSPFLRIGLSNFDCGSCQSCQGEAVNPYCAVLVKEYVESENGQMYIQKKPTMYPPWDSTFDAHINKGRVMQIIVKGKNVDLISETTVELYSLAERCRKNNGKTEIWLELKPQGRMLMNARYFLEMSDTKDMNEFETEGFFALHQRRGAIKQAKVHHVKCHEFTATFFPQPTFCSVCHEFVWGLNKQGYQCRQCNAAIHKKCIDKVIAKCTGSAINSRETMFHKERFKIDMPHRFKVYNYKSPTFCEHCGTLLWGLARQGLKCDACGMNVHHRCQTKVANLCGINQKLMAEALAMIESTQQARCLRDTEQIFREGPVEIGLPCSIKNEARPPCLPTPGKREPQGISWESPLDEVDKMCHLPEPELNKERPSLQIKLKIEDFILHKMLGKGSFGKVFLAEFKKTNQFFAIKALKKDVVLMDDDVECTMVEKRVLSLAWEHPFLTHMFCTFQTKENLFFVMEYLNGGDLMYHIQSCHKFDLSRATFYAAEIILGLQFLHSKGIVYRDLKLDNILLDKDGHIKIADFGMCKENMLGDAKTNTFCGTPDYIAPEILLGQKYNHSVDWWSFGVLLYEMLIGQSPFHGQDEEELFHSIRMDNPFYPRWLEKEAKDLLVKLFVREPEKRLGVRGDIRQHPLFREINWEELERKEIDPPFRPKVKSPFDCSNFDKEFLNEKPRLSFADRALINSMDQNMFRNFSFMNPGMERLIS
The target is the same in test [5]. The conditions noted are these: at 1 µM.
Test [6] addresses Protein kinase C beta type (Homo sapiens) (UniProt P05771). The conditions noted are these: at 0.1 µM.
For test [7] the target is unchanged. To be noted: at 1 µM.
For test [8], the target named is T2, Serine/threonine-protein kinase D1 (Homo sapiens) (UniProt Q15139).
T2 sequence (whole entry): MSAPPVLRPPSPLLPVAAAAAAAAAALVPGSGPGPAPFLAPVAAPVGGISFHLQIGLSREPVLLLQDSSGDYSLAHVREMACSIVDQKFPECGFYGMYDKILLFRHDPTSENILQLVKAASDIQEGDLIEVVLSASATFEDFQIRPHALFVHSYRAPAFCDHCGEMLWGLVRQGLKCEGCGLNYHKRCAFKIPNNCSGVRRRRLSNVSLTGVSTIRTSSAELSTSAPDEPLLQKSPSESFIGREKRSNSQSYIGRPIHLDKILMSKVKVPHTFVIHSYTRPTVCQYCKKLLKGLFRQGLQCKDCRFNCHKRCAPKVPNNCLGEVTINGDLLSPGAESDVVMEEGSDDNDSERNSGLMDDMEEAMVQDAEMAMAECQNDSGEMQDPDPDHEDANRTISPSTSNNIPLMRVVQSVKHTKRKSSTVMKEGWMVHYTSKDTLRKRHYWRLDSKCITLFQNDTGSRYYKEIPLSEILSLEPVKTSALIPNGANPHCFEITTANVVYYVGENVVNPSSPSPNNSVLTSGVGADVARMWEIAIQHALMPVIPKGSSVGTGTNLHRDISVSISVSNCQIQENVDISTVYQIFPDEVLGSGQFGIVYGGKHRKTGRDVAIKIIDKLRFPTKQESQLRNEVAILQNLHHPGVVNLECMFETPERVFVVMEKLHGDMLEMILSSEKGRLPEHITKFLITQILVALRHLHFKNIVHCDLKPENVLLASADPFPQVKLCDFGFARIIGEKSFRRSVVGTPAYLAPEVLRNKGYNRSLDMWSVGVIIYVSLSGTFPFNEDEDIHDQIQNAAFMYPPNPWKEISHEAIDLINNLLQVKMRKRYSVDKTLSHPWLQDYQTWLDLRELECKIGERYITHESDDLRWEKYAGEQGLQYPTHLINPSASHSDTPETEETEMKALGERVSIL
The conditions noted are these: at 0.1 µM.

The target in test [9] is T2, Serine/threonine-protein kinase D1 (Homo sapiens). To be noted: at 1 µM.
Test [10] addresses T3, Serine/threonine-protein kinase D2 (Homo sapiens) (UniProt Q9BZL6).
T3 sequence (whole entry): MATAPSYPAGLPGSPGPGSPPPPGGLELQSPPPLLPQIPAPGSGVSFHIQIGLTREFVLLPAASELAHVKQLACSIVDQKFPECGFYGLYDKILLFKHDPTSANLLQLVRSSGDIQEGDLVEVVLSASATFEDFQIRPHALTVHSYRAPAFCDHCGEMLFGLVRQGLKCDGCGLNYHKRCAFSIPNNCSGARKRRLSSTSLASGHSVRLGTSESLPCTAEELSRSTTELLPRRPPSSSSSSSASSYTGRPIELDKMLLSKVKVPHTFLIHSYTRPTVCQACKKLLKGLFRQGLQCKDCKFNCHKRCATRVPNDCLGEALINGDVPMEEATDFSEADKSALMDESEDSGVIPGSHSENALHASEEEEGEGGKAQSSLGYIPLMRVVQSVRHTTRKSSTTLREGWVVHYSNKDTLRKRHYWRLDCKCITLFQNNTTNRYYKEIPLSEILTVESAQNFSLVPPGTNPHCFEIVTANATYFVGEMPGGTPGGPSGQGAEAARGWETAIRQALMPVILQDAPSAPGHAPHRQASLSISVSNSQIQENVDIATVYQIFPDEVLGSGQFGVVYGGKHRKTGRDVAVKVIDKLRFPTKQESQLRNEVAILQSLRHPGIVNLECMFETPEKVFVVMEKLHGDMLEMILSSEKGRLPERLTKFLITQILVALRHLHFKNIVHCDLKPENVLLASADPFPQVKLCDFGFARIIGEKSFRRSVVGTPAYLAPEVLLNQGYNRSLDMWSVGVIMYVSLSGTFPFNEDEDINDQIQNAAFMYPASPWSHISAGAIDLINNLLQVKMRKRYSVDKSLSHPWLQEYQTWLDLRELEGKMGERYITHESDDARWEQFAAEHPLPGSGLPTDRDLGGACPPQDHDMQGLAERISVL
The conditions noted are these: at 0.1 µM.

In test [11] the target is T3, Serine/threonine-protein kinase D2 (Homo sapiens). To be noted: at 1 µM.
For test [12], the target named is T4, Serine/threonine-protein kinase D3 (Homo sapiens) (UniProt O94806).
T4 sequence (whole entry): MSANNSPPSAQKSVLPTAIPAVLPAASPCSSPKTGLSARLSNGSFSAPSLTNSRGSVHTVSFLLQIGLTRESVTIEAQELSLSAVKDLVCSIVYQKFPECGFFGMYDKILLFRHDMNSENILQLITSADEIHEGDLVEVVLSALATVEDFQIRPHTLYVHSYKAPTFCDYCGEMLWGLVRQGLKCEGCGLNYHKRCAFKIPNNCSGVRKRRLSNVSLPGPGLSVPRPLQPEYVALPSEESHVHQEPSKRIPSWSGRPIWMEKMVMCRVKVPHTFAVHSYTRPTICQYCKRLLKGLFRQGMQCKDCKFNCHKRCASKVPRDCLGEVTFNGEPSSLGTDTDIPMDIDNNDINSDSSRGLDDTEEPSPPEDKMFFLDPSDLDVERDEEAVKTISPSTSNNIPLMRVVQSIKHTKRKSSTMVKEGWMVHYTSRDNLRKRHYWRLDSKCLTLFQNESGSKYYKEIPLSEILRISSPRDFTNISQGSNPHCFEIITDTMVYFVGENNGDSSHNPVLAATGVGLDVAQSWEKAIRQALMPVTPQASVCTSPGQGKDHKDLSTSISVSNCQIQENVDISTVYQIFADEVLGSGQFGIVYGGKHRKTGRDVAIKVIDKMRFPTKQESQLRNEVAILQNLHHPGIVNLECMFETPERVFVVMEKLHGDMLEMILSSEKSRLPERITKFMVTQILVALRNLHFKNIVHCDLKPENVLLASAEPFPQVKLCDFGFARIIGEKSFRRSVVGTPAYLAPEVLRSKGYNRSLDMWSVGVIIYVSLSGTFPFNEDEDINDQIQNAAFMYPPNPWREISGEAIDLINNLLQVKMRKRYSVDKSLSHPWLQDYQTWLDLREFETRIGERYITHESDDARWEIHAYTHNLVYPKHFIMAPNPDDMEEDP
The conditions noted are these: at 0.1 µM.

Test [13] concerns the target T4, Serine/threonine-protein kinase D3 (Homo sapiens). To be noted: at 1 µM.
Test [14] has as its target T5, cGMP-dependent protein kinase 1 (Homo sapiens) (UniProt Q13976).
T5 sequence (whole entry): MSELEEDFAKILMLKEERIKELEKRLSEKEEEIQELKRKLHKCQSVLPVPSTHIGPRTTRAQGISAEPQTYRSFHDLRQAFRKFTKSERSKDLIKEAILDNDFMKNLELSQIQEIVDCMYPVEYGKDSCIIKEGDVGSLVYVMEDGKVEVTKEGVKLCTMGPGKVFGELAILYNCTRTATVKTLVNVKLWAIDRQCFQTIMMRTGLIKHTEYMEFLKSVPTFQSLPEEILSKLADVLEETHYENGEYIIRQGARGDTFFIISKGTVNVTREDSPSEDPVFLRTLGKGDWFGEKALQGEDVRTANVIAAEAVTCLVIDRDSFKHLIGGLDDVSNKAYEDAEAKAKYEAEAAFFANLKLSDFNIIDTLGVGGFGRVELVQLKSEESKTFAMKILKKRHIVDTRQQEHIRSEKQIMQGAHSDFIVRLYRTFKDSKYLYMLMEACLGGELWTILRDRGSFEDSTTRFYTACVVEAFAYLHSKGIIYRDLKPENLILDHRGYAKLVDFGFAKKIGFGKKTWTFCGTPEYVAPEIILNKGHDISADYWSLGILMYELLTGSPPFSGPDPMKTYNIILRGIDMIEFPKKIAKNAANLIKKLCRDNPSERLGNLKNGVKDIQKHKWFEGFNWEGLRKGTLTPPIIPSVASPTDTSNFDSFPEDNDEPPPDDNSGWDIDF
To be noted: at 0.1 µM.

The target of test [15] is T5, cGMP-dependent protein kinase 1 (Homo sapiens). The conditions noted are these: at 1 µM.
Test [16] deals with T6, cGMP-dependent protein kinase 2 (Homo sapiens) (UniProt Q13237).
T6 sequence (whole entry): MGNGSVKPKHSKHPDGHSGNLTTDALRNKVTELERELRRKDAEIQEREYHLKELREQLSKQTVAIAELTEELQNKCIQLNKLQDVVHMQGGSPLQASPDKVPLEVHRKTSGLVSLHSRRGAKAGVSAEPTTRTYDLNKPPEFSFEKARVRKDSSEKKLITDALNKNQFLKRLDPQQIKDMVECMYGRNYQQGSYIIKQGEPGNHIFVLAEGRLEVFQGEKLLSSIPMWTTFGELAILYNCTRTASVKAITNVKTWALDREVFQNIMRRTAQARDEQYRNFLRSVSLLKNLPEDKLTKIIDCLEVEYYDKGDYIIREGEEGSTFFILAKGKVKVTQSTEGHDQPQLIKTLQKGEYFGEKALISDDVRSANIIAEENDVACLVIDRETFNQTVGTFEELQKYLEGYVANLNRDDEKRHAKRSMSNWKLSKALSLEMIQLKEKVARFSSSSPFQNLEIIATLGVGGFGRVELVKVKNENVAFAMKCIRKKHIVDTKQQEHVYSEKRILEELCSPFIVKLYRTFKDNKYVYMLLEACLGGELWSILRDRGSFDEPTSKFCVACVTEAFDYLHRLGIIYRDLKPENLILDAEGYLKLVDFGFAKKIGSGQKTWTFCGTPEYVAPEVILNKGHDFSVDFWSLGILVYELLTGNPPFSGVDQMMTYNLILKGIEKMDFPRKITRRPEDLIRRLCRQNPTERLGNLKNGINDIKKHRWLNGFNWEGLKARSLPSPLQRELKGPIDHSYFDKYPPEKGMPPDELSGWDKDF
The conditions noted are these: at 0.1 µM.

In test [17] the target is T6, cGMP-dependent protein kinase 2 (Homo sapiens). The conditions noted are these: at 1 µM.
The target of test [18] is T7, cAMP-dependent protein kinase catalytic subunit PRKX (Homo sapiens) (UniProt P51817).
T7 sequence (whole entry): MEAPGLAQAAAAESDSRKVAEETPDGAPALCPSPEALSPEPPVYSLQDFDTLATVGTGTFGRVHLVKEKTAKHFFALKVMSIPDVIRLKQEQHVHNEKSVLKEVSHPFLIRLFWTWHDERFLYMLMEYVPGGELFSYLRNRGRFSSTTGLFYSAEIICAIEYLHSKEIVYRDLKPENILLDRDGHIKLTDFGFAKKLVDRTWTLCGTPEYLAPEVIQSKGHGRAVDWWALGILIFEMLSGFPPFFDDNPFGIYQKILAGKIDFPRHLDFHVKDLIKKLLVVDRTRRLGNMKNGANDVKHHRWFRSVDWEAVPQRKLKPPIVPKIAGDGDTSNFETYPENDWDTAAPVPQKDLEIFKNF
To be noted: at 0.1 µM.

For test [19], the target named is T7, cAMP-dependent protein kinase catalytic subunit PRKX (Homo sapiens). The conditions noted are these: at 1 µM.
In test [20] the target is Rho-associated protein kinase 1 (Homo sapiens) (UniProt Q13464). To be noted: at 0.1 µM.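 Note: values are mean percent inhibition of ROCK1.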
Chain of Rho-associated protein kinase 1 (Homo sapiens) (Q13464 2-1354 limits assumed): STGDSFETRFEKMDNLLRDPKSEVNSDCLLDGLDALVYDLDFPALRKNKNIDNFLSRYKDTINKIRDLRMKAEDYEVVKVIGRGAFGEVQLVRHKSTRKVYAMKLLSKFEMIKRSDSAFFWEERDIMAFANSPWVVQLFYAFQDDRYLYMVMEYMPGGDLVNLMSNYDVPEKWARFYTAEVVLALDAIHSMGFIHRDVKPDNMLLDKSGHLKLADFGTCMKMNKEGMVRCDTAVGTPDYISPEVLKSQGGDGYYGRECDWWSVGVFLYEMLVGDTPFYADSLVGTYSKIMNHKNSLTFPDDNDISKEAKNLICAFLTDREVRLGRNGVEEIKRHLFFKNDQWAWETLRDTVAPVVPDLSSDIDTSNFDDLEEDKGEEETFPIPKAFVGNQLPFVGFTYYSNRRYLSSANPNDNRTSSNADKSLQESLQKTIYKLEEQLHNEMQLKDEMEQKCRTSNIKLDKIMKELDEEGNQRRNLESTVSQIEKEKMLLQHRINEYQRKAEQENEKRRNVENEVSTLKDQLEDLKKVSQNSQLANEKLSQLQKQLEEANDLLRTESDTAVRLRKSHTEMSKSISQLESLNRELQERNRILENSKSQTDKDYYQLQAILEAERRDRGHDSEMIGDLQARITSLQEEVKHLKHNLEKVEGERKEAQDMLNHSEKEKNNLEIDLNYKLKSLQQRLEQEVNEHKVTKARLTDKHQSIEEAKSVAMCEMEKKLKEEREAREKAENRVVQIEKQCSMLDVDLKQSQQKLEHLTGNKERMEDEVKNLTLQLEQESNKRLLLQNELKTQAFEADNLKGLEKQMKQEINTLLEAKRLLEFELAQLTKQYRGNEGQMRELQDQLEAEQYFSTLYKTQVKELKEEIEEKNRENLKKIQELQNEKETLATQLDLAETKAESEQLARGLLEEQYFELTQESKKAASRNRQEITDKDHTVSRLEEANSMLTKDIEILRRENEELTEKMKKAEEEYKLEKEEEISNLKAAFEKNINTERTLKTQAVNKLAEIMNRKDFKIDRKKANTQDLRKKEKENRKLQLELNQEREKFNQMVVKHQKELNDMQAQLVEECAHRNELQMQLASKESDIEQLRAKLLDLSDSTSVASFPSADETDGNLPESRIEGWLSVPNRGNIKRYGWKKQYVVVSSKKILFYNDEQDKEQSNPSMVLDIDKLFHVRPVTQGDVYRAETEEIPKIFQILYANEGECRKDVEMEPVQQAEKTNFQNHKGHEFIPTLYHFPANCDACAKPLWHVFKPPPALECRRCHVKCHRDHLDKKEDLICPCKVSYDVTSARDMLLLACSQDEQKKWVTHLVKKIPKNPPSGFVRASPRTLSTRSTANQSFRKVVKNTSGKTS

In ChEMBL document CHEMBL1961873, “Compounds: GSK PKIS; Assays: Nanosyn kinase panel” (2012) one finds inhibition data, which are given here for 2 compounds.

Chain of Protein kinase C beta type (Homo sapiens) (P05771 2-671 limits assumed): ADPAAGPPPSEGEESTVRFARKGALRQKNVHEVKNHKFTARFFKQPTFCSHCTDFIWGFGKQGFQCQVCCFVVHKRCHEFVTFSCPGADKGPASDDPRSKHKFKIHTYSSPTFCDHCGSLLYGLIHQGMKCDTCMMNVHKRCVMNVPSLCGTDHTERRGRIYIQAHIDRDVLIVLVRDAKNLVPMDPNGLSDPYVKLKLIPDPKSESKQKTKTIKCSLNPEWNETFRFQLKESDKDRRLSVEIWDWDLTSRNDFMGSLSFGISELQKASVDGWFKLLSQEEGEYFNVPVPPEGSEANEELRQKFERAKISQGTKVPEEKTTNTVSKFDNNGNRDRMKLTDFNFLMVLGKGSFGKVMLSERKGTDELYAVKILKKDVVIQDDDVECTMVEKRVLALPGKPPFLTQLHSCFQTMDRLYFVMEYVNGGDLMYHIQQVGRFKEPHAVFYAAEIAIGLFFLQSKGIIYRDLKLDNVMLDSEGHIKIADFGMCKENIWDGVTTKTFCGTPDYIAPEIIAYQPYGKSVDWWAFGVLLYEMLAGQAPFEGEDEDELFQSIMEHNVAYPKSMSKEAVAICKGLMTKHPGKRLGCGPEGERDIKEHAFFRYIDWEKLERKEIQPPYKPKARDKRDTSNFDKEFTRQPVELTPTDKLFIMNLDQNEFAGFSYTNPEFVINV

In the case of `COC(=O)Nc1nc2ccc(Oc3ccc(NC(=O)Nc4cccc(Cl)c4)cc3)cc2[nH]1`, the inhibition in test [1] is -1.47%; in test [2], 0.42%; in test [3], 0.23%; in test [4], 0.36%; in test [5], 0.17%; in test [6], 0.5%. In addition, the inhibition is 0.57% in [7]; 2.7% in test [8]; 3.03% in [9]; 1.6% in [10]; 2.04% in test [11]; 0.95% in [12]. In addition, the inhibition was 3.39% in test [13]; 0.03% in test [14]; -0.55% in test [15]; 0.27% in test [16]; -0.85% in test [17]; 0.22% in test [18]. The inhibition is -1.01% in [19] and 0.69% in test [20].

As to `N#Cc1c(NC(=O)c2ccc(F)cc2)sc2c1CCCC2`, the inhibition was 0.62% in test [1]; -0.52% in [2]; -1.26% in test [3]; 0.53% in [4]; -0.01% in test [5]; 1.04% in test [6]. The inhibition was 0.69% in test [7]; 1.57% in test [8]; 2.87% in test [9]; 3.3% in [10]; 2.16% in [11]; 1.7% in [12]. Also, the inhibition is 1.92% in [13]; 0.21% in test [14]; 1.54% in test [15]; -0.45% in test [16]; 3.35% in test [17]; 0.52% in test [18]. Besides, the inhibition is 1.79% in test [19] and 0.43% in [20].
